# ± gives the standard deviation of the averaged measurements. In all, about 25,000 sequences were measured (“ln(normalized median fluorescence intensity)”: median about 8.9, highest 2% from about 10 on). The sample as a whole holds a higher share of the highest values than the screen did.
# Tested on: PfAP2-LT AP2 domain (GST-tagged)
# Assay: gcPBM binding intensity (ln(normalized median fluorescence intensity)); higher = stronger DNA binding
# In short: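 In this array assay, P. falciparum DNA-binding domains with a GST tag, expressed in E. coli, were applied for 1 h to primer-extended double-stranded 36-bp intergenic genomic probes and negative controls on an Agilent 4 × 180k array. Bound protein was visualised with Alexa488 anti-GST antibody at 488 nm. Binding intensity is the highest Masliner-normalised natural-log median intensity across replicate spots of either probe orientation.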
row,Sequence,gcPBM binding intensity (ln)
1,TAAACACCCATATAAACACACATATAAACACCCATA [CACACA_site5382],9.4 ± 0.21
2,CAACAAAATAAACACACACACACAAACACAAAAAAA [CACACA_site5806],10.2 ± 0.27
3,TACTCAAAAATTAATTAGCATAATATATATAAAAAT [GTGCAC_negctrl_site613],8.49 ± 0.45
4,TACACAAAAATAAACACACACACATATATATATATA [CACACA_site1000],9.79 ± 0.23
5,ATATATTTAAATAAAAGTACGTAAAGGTATATTTAA [XGTACX_site8088],8.88 ± 0.44
6,GCACGAAACAATGTATATATATATATATATATATAT [GTGCAC_negctrl_site412],10.32 ± 0.078
7,TTATTTATAATATATACACACTAACATTATTTATCC [CACACA_site4835],8.8 ± 0.51
8,TACTAAGAAGTATTTACACACCAACAAGGCGAAAAA [CACACA_site2944],8.88 ± 0.44
9,AAAAAAAACGGACACACACACATACAAAATATATAT [CACACA_site4910],9.99 ± 0.28
10,CACACCCACCAACACACACACAAAAAAAAAAAGAAA [CACACA_site500],9.56 ± 0.47
11,GAATAATATGGACATACACACATATACATACATATA [CACACA_site2114],9.27 ± 0.39
12,ATTCAAAAGATGTATACACACATGTGGATAATATAA [CACACA_site2443],9.21 ± 0.48
13,TACATATTTATATACACACACACACGGATATTTATA [CACACA_site7239],9.87 ± 0.45
14,TATAAAAAGCATAACACACACATGTCAATATATATA [CACACA_site1111],9.31 ± 0.35
15,AACACGCGCAGACACACACACACACCCACATATATA [CACACA_site2205],10.3 ± 0.27
16,ATTTAAATAATATGTACACACATTTAAAAAATTATA [CACACA_site2816],8.76 ± 0.44
17,AAAACAAATAGACACGCACACAAAAAAAAAAAAAAA [CACACA_site801],9.38 ± 0.6
18,TAAACACCCATATAAACACACATACATACATACATA [CACACA_site5383],9.53 ± 0.4
19,ATTTATATATATGTATGTACGTATGTGTGTATATGT [XGTACX_site7587],9.36 ± 0.35
20,AAAAAAATTACATATCCATTTTAACATAATAAATAG [GTGCAC_negctrl_site618],8.33 ± 0.45
21,AAAAAAATTAAACACACACACACATATATATATATA [CACACA_site4718],10.1 ± 0.27
22,CACGCATACAGACACACACACACACGGATATAAATA [CACACA_site6445],10.2 ± 0.4

row,Sequence,gcPBM binding intensity (ln)
1,AATAAACATAAATACACACACAAAAAAAAAAACATA [CACACA_site4396],9.64 ± 0.33
2,TATATACACCCACATACACACAAATAAAAAAACACC [CACACA_site3414],9.64 ± 0.31
3,ATAAGAAGAAGAAAAACACACATATGTAAATATATA [CACACA_site3138],9.09 ± 0.54
4,AATAAAATAATAGGCACACATATATATATATATTAT [CACACA_site273],9.2 ± 0.37
5,TAAAAGGAGACATATACACACATATATATATATATA [CACACA_site5539],10 ± 0.23
6,CATTATAAGAGACACACACACATATATAAATATGTA [CACACA_site6621],9.63 ± 0.38
7,AAAAAAAAAAGACACACACACACACGCATATACATA [CACACA_site7289],10.18 ± 0.05
8,GTAGAGAAAAAAATGTGGACACAAAAAATAAAAAGG [XGTACX_site4058],8.96 ± 0.45
9,TTAATTTTTTTTTAAACACACATTTTTTTATTTAAG [CACACA_site2738],8.42 ± 0.54
10,AAAATACCCGGACACACACACATATATATATATATT [CACACA_site6137],9.88 ± 0.49
11,CATAAATACAGATATACACACATATATATATATATA [CACACA_site4528],9.7 ± 0.45
12,AAAATACATGGACACACACACACACCGATATATATA [CACACA_site5885],10.4 ± 0.21
13,TAAAAAATATTATATACACACAGTATAAAAAAAAAT [CACACA_site4012],8.95 ± 0.49
14,GTTACACCAACAAACACACACACACCGACACCCAAA [CACACA_site5361],10.1 ± 0.17
15,ATAATATAATAATACACACTCATTATATATATAAAG [CACACA_site3956],8.82 ± 0.43
16,TATAAAGGTGAAATTTGTACATAGTCATTTTTTAAT [XGTACX_site4811],8.52 ± 0.42
17,ATATGGAATAATACGCGTACACACATATATATATTA [XGTACX_site307],9.34 ± 0.3
18,CACGCGAACATACATACACACACATATATATATATG [CACACA_site7951],9.69 ± 0.35
19,ACATTATATTTGGACTGTACTAATATATTGTTATAT [XGTACX_site5573],8.91 ± 0.42
20,AATACACCCAGACACACACACAAAAAAAAAAAAAAA [CACACA_site513],9.53 ± 0.61
21,AACAGACATACATACACACATACATACAGACATACA [CACACA_site1942],9.64 ± 0.45
22,TACACAAGCGGACACACACACATATATATATATATA [CACACA_site4832],10.415 ± 0.0071

row,Sequence,gcPBM binding intensity (ln)
1,GTATATTTAAATAAAAGTACGTAAAGATATATTTAA [XGTACX_site8087],8.86 ± 0.57
2,GGCTAAAAGTTGCACACACACAAAAAAAAAAAAAAA [CACACA_site7531],9.37 ± 0.51
3,CATATTTGGAAACACACACACATATTTATATATATA [CACACA_site3569],9.62 ± 0.38
4,TAGAATATCCCCTACACACCCAAATAATTTACAAAT [CACACA_site4825],9.3 ± 0.35
5,TTATCATTATATAGTTGTACATATTTATTTATAAAA [XGTACX_site2310],8.45 ± 0.44
6,TATATATTAAAATAATCACACACATCAATTAATGGT [CACACA_site8331],9.09 ± 0.42
7,CATATATATATATATTGTACAAGATTGTTTTTTTAT [XGTACX_site3913],8.79 ± 0.3
8,AAGTAAAATAAGTATACACACATAAATATGTAAATA [CACACA_site6467],9.29 ± 0.4
9,CCAACATGCAGACGCACACACAAAAAAAGCATGCAT [CACACA_site74],9.54 ± 0.4
10,ACTTGTAAGAAACACACACACACACCCATATATATA [CACACA_site796],10.2 ± 0.16
11,CAAAAAAAATTATACACACACACACCCATATATATA [CACACA_site1044],10.04 ± 0.099
12,TCATAGTAGAAACACACACACACACCCATATATATA [CACACA_site1737],10.1 ± 0.23
13,AAAAAAAACGAACACACACACAAATATGTAAAAATA [CACACA_site6673],9.87 ± 0.28
14,CACAAAAATAAACACACACACATATATATATATATA [CACACA_site4704],10.21 ± 0.057
15,AATAATAGAAGCACCCACCCACCACCACCCACACAT [CACACA_negctrl_site1033],10.46 ± 0.028
16,TAATAAAATATGTACACACATACACCCATATATATA [CACACA_site1220],9.21 ± 0.35
17,ACTCTCTTATATTAAACACACATATATATATGTATA [CACACA_site2703],8.99 ± 0.42
18,TACATAAATTAAAACACACACACACCCAAAAAAAAA [CACACA_site2261],9.9 ± 0.22
19,AGAGATATAAGAAAAGCACACACACCCAAAAAAAAA [CACACA_site8917],9.96 ± 0.29
20,TACACATACACATACACACGCATAGAAACATACGAA [CACACA_site2137],9.48 ± 0.33
21,TCATAGTCTTAATGACTACACACCTAACTATGCATG [CACACA_site1839],9 ± 0.47
22,TCTCATAGTAAACACACACACACACCCACATATATA [CACACA_site5034],9.97 ± 0.071

row,Sequence,gcPBM binding intensity (ln)
1,ACAAGACAGATATATACACACATACATACATACATA [CACACA_site7472],9.43 ± 0.37
2,AAAAAAAAAAGACACACACACATATAAATATAAATA [CACACA_site6899],9.81 ± 0.26
3,CATTTTTCTATATGTGCATGTAAGATAAGAATAATT [TGCATGCA_site107],8.48 ± 0.3
4,ATTATAATTATTTTGTTGCACTATTTTTGTAGGCCA [GTGCAC_site9734],8.8 ± 0.49
5,TATAACAATTTTTATGCATGCGACTATAATATTTTT [TGCATGCA_site508],8.92 ± 0.42
6,ATTTTAACTCCCCTTAATCTATTGTATATATATATA [CACACA_negctrl_site208],8.88 ± 0.29
7,GTTTAAAATCTTTGCACACATATAAATAAATATATT [CACACA_site2555],8.9 ± 0.41
8,AAAAAGGATAAACACACACACACACCGATATATATA [CACACA_site8206],10.34 ± 0.099
9,AAAAAAAATAAACACACACACATACCCATAAATATA [CACACA_site5980],10 ± 0.13
10,AAAAAAAAAACAAATACACACGCACCCAAAAAAAAA [CACACA_site8166],9.61 ± 0.18
11,AAAAAATTATATAATAATAGAACTATACATTTTATT [GTGCAC_negctrl_site645],8.44 ± 0.47
12,CACAGACACGGACACACACACACACCCATATATATA [CACACA_site4354],10.1 ± 0.32
13,TATAGATACATATACACACACACACCCACATATATA [CACACA_site3436],9.94 ± 0.11
14,AGTATACATATATATACACACATATATATATATATA [CACACA_site300],9.83 ± 0.34
15,AATTGTGCATTATATTGTACACGTGTTGTATATATT [XGTACX_site975],9.18 ± 0.33
16,AATATACAAATTACAAGTACAAATCAATATTATATG [XGTACX_site7521],8.9 ± 0.42
17,AAAAAAAAAAAACACACACACACATACAAAATATAT [CACACA_site1448],10.04 ± 0.071
18,ATGATTATTTTAAAAAGTACTAATTATTATTTTTTT [XGTACX_site7242],8.34 ± 0.47
19,TACAGACAGAAATGCACACACATATTTATATTTATA [CACACA_site7139],9.35 ± 0.3
20,TTAGAAATTCATTTTACACACAATTCAAAAGAATGT [CACACA_site2104],8.79 ± 0.42
21,CAAATACACGGACACACACACACAAAAAAAAAAAAA [CACACA_site6385],10 ± 0.71
22,CATACAGATATATATACACACATACAGATAAATACA [CACACA_site4592],9.3 ± 0.28

# From the supplement of paper PMC11417369
